Experimental data reported in PubChem BioAssay AID2570 (National Center for Advancing Translational Sciences (NCATS), 2010).
Inconclusive results are not listed. Calls of active or inactive are those of the source. Calls follow the shape of the dose curve; as a rule, active = well fitted curve in the direction sought with a large enough effect; inconclusive = small, poorly fitted or top-dose-only effect, or another doubt; inactive = no such curve, though single readings can be large or run the other way.

These compounds were tested against Vasopressin V1b receptor (Homo sapiens) (UniProt P47901) (assay: Counterscreen Concentration-Response Assay for Antagonists of the Neuropeptide S Receptor: Vasopressin Receptor Calcium Signal Transduction). Settings: CHO-AVPR1B, vasopressin-stimulated calcium fluorescence, FDSS.
Sequence of Vasopressin V1b receptor (Homo sapiens) (P47901 whole entry, looked up): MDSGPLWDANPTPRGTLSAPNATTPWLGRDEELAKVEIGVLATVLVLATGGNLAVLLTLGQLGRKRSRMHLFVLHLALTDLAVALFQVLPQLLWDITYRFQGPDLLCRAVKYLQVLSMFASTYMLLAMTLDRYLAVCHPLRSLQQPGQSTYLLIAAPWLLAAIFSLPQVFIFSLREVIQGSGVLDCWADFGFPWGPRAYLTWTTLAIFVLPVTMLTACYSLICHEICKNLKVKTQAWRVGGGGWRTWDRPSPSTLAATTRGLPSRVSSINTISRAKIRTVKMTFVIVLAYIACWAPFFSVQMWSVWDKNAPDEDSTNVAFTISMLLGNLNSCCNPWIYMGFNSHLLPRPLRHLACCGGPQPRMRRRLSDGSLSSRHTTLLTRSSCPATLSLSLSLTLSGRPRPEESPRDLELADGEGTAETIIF
How it was run: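 CHO cells stably expressing human AVPR1B, calcium-dye loaded, were given compound, then stimulated with 60 nM vasopressin in HBSS/0.1% BSA. Peak kinetic fluorescence was normalized to DMSO and no-signal controls; AC50 from Hill fits.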
For CCOC(=O)c1ccc(-n2cnc3c(c2=N)C(c2cccc(OC)c2)c2c(ccc4ccccc24)O3)cc1 (stereo unspecified), the max response was 17.2% (inactive).
For COc1ccc2c(c1)Oc1ncn(CCN3CCOCC3)c(=N)c1C2c1ccc(OC)c(OC)c1 (stereo unspecified), the max response was -21.2% (inactive).
For COc1ccc(C2c3c(n(CCc4ccccc4)cnc3=N)Oc3ccc4ccccc4c32)cc1OC (stereo unspecified), the max response was -53.4% (inactive).
For CCC(C)(CCN1CCOCC1)N(Cc1cc2ccccc2n(C)c1=O)C(=O)C1CCCCC1 (stereo unspecified), the max response was -9.76% (inactive).
For COc1ccc(C2c3ccc4ccccc4c3Oc3ncn(CCN4CCOCC4)c(=N)c32)cc1OC (stereo unspecified), the max response was -8.9% (inactive).
For COc1ccc(C2c3c(n(CCCc4ccccc4)cnc3=N)Oc3ccc4ccccc4c32)cc1OC (stereo unspecified), the max response was -23.2% (inactive).
In the case of CC(C)(C)OC(=O)Nc1ncnc2c1C(c1ccccc1)c1c(ccc3ccccc13)O2 (stereo unspecified), the max response is reported as 14.3% (inactive).
With COc1cccc(C2c3c(ncn(-c4ccc(Br)cc4)c3=N)Oc3ccc4ccccc4c32)c1 (stereo unspecified) the max response was 0.304% (inactive).
In the case of Cc1c(P(=S)(c2ccccc2)c2ccccc2)c2ccccc2n1C(=O)Cc1ccccc1, the max response is reported as 5.72% (inactive).
In the case of COc1cccc(C2c3c(ncn(-c4ccccc4-c4ccccc4)c3=N)Oc3ccc4ccccc4c32)c1 (stereo unspecified), the max response is reported as 13.8% (inactive).
COc1cccc(C2c3c(ncn(-c4cccc(C#N)c4)c3=N)Oc3ccc4ccccc4c32)c1 (stereo unspecified) was tested, and the max response was -10.9% (inactive).
COc1cccc(C2c3c(ncn(-c4ccc5c(c4)OCO5)c3=N)Oc3ccc4ccccc4c32)c1 (stereo unspecified) was tested, and the max response was -20.7% (inactive).
With COc1cccc(C2c3c(ncn(-c4cccc(Cl)c4)c3=N)Oc3ccc4ccccc4c32)c1 (stereo unspecified) the max response was -5.71% (inactive).
In the case of O=C(Cc1ccccc1)Nc1ncnc2c1C(c1ccccc1)c1c(ccc3ccccc13)O2 (stereo unspecified), the max response is reported as 7.19% (inactive).
With COc1ccc(C2c3c(n(Cc4ccccc4)cnc3=N)Oc3ccc4ccccc4c32)cc1OC (stereo unspecified) the max response was -20.3% (inactive).
In the case of COc1ccc(C2c3c(N)nc(CCCc4ccccc4)nc3Oc3ccc4ccccc4c32)cc1OC (stereo unspecified), the max response is reported as -15.9% (inactive).
COc1cccc(C2c3c(ncn(-c4ccccc4C)c3=N)Oc3ccc4ccccc4c32)c1 (stereo unspecified) was tested, and the max response was -2.54% (inactive).
N=c1c2c(ccn1-c1ccccc1)Oc1ccc3ccccc3c1C2c1ccccc1 (stereo unspecified) was tested, and the max response was -28.3% (inactive).
In the case of N=c1c2c(ccn1Cc1ccccc1)Oc1ccc3ccccc3c1C2c1ccccc1 (stereo unspecified), the max response is reported as 18.5% (inactive).
In the case of COc1ccc(C2c3c(nc(Cc4ccccc4)[nH]c3=O)Oc3ccc4ccccc4c32)cc1OC (stereo unspecified), the max response is reported as 14.7% (inactive).
For COc1ccc(C2c3c(ncn(CCc4ccccc4)c3=N)Oc3ccc4ccccc4c32)cc1OC (stereo unspecified), the max response was 7.55% (inactive).
